Test results from PubChem BioAssay (NCATS).
Results filed as inconclusive are left out. Values without a mark were called inactive. Calls of active or inactive are those of the source. Calls follow the shape of the dose curve; as a rule, active = well fitted cell-killing curve with a large enough effect; inconclusive = small, poorly fitted or top-dose-only effect; inactive = flat fitted curve, though single readings scatter.

Experiment: qHTS of pediatric cancer cell lines to identify multiple opportunities for drug repurposing: Primary screen for U-2 OS cells (AID 1347096); also: nearly all actives have a fitted effect of over 50% in size;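 as to activity change, negative = cytotoxic: plate controls were DMSO wells for no effect and bortezomib positive control wells for full effect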
Details: U-2 OS viability, CellTiter-Glo luminescence, 48 h; series mostly up to 46 µM; activity change, negative = cytotoxic: at the top concentration
Text: Drug repurposing or repositioning has been offered as a strategy for drug development in oncology programs. This approach has special potential for childhood cancers and other rare or orphan diseases, where the expected return on new drug development has been a disincentive to pharmaceuticals.
In this project we exploit the poly-pharmacology of drugs to discover new indications via phenotypic screening of a panel of 19 well-characterized cell lines derived from solid tumors seen in children and adolescents. The goal is to identify approved drugs with previously unrecognized anticancer properties that has the potential to reveal new mechanisms and biological processes involved in carcinogenesis or drug resistance. We employed a titration-based paradigm (quantitative high-throughput screening or qHTS), where all compounds were tested at multiple concentrations for their effect on cell viability. Concentration-response curves (CRCs) were derived directly from the primary screen, and both potency and efficacy values were used to identify compounds with robust bioactivity profiles. We screened the NIH Chemical Genomics Center (NCGC) Pharmaceutical Collection (NPC) and Mechanism Interrogation Plate (MIPE) small molecule collections of approved and investigational compounds against these cell lines; and measured metabolically active cells after 48 hours of compound treatment as a proxy for cell viability.
Assay Submitter: Nathalia J. Martinez, National Center for Advancing Translational Sciences, National Institutes of Health, Rockville, MD, USA; email: natalia.martinez@nih.gov
[1] Shen, M et al. Quantitative high-throughput phenotypic screening of pediatric cancer cell lines identifies multiple opportunities for drug repurposing. Oncotarget 2017 Dec 19;9(4):4758-4772. PMID 29435139.
The cells were obtained from University of North Carolina (UNC), Pediatric Preclinical Testing Program (PPT), and Coriell Institute (CI).
qHTS cell viability assay:
Cells were assayed in growth media at a density of 500-1,000 cells/well. Five microliters of cells were dispensed into 1,536-well, white, solid-bottom, TC-treated plates (Greiner Bio One) using a multidrop dispenser and incubated at 37 degrees C, 5% CO2, under a humidified atmosphere for 5 hours. Twenty-three nanoliters of compounds and controls (neutral control DMSO or positive control bortezomib at final concentration of 2.3 µM) were subsequently transferred by Kalypsys pintool. For primary screens, the MIPE collection was tested at 11-point dilutions (final concentrations range from 0.78 nM to 46 µM) and the NPC collection at 8-point dilutions (final concentrations range from 0.59 nM to 46 µM). Compounds tested in follow-up screens were assayed at 11-point dilutions. Cells were incubated for 48 hours, followed by addition of 3 µL of CellTiter-Glo (Promega). After a 15 min incubation at room temperature, samples were analyzed for luminescence intensity using a ViewLux High-throughput CCD imager equipped with clear filters.
Potency is read from the fitted curve at half-maximal effect.

SMILES	activity change, negative = cytotoxic	Potency
CN(C)CCOC(c1ccc(Cl)cc1)c1ccccn1 (stereo not given)	-2.38%	
C[N+]12CCC(CC1)C(OC(=O)C(O)(c1ccccc1)c1ccccc1)C2 (stereo not given)	-2.45%	
COc1ccc(S(=O)(=O)N2c3ccc(Cl)cc3[C@@](O)(c3ccccc3Cl)[C@H]2C(=O)N2CCC[C@@H]2C(N)=O)cc1OC	-11.3%	
CCOC(=O)c1ccc(N)cc1	-9.18%	
NS(=O)(=O)Cc1noc2ccccc12	13%	
CC(=O)Nc1ncc([N+](=O)[O-])s1	8.79%	
CCN(CC)CCOc1ccccc1C(=O)CCc1ccccc1	-5.04%	
CC(C)(C)CC(C)(C)c1ccc(O)c(-n2nc3ccccc3n2)c1	-1.73%	
C#C[C@]1(O)CC[C@H]2[C@@H]3CCC4=Cc5oncc5C[C@]4(C)[C@H]3CC[C@@]21C	-22.3%	
CCNC(=O)/C=C/c1cccc(Br)c1	-9.89%	
CN(CCCN1c2ccccc2CCc2ccccc21)CC(=O)c1ccc(Cl)cc1	-3.69%	
CCc1ccc(C(=O)C(C)CN2CCCCC2)cc1 (stereo not given)	-3.82%	
NC(=O)n1c(O)c(C(=O)c2cccs2)c2cc(Cl)ccc21	6.94%	
N[C@H](C(=O)O)[C@@H](O)c1ccc(O)c(O)c1	12%	
CC(C)(C)NC[C@H](O)COc1nsnc1N1CCOCC1	4.97%	
CC(=O)NCCCCCC(=O)O	-2.21%	
N#C/C(=C1\SCC(c2ccccc2Cl)S1)n1ccnc1 (stereo not given)	2.99%	
C[N+]1(C)CCC(=C(c2ccccc2)c2ccccc2)CC1	4.04%	
CCN1/C(=C/C=C/c2sc3ccccc3[n+]2CC)Sc2ccccc21		9.2 µM (active)
COc1cc(C)nc(-n2nc(C)cc2OC)n1	14.5%	

SMILES	activity change, negative = cytotoxic	Potency
O=c1[nH]c(=O)n([C@H]2C[C@H](O)[C@@H](CO)O2)cc1F	-25%	
CCN(CC)CCOC(=O)C(Cc1cccc2ccccc12)CC1CCCO1 (stereo not given)	-12.6%	
C#C[C@]1(OC(C)=O)CC[C@H]2[C@@H]3CCC4=C/C(=N/O)CC[C@@H]4[C@H]3CC[C@@]21CC	-24.6%	
C[N+]1(CC2COC(c3ccccc3)(C3CCCCC3)O2)CCCCC1 (stereo not given)	6.37%	
O=C(O)Cc1csc(-c2ccc(Cl)cc2)n1	-5.93%	
NCCNC(=O)c1ccc(Cl)cn1	0.0352%	
Nc1ccc(S(=O)(=O)NCc2ccccc2)cc1	-3.56%	
CCCCN=C(N)N=C(N)N	8.89%	
CCN(CC)CCOc1ccc2c(c1)C(=O)c1cc(OCCN(CC)CC)ccc1-2	-22.8%	
CC(C)n1c(/C=C/[C@@H](O)C[C@@H](O)CC(=O)O)c(-c2ccc(F)cc2)c2ccccc21		6.68 µM (active)
CC(=O)O[C@H]1C[C@@H]2CC[C@@H]3[C@H](CC[C@@]4(C)[C@H]3C[C@H]([N+]3(C)CCCCC3)[C@@H]4OC(C)=O)[C@@]2(C)C[C@@H]1N1CCCCC1	-1.1%	
COP(=O)(OC)OC(c1ccc(Cl)cc1)P(=O)(OC)OC (stereo not given)	3.14%	
C[C@H]1[C@H]2CC[C@H]3[C@@H]4CC=C5C[C@@H](N(C)C)CC[C@]5(C)[C@H]4CC[C@]23CN1C	-12.1%	
CCN(CC)CCNC(=O)COc1ccc(OC)cc1	-5.4%	
O=C(O)c1ccc(S(=O)(=O)N(Cl)Cl)cc1	0.495%	
CCCCCCCCCCC[C@@H](C[C@@H]1OC(=O)[C@H]1CCCCCC)OC(=O)[C@H](CC(C)C)NC=O	7.42%	
OCc1ccccn1	-2.73%	
CCCCc1cc2ccccc2c(OCCN(C)C)n1	-13.9%	
COc1cc(C(=S)N2CCOCC2)ccc1O	-6.99%	
C=C[C@H]1CN2CC[C@H]1C[C@@H]2[C@@H](O)c1ccnc2ccc(OC)cc12	10.5%	
